PubChem BioAssay AID1851 (National Center for Advancing Translational Sciences (NCATS), 2009)
About 2,600 (16%) of roughly 16,000 compounds were called active. Another 20% or so got no clear call; they are omitted. These entries were drawn from the full list. Values without a mark were called inactive. The call rests on the fitted dose curve; in most records, active means well fitted curve in the direction sought with a large enough effect; inconclusive means small, poorly fitted or top-dose-only effect, or effect the other way; inactive means no such curve, though single readings can be large or run the other way.

Target: Cytochrome P450 2D6 (Homo sapiens) (UniProt P10635)
Sequence (P10635 whole entry, looked up): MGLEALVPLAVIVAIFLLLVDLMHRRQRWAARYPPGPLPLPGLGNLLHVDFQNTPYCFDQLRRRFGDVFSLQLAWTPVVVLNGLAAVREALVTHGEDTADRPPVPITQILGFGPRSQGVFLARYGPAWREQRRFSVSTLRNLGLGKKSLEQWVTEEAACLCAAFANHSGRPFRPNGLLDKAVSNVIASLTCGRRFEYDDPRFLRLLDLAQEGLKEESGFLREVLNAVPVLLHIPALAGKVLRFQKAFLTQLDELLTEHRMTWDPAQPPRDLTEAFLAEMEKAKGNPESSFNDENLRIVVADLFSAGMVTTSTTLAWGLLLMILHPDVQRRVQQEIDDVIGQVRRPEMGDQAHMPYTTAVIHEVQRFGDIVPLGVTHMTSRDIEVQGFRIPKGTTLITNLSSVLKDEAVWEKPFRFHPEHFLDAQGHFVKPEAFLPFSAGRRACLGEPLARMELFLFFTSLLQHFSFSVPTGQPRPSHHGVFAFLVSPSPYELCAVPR
Test: Cytochrome panel assay with activity outcomes
Settings: recombinant CYP, pro-luciferin dealkylation, luminescence, p450-cyp2d6; series mostly up to 57.1 µM; activity, negative = inhibition: at the top concentration
On the % scale 0 is the no-effect control and ±100 the full control effect.

SMILES	activity, negative = inhibition	AC50
Cc1cnc(CNc2cc(-c3cccnc3)ncn2)cn1	-6.26%	
Cc1nc2c(C)cccn2c1/C(O)=C1\C(=O)C(=O)N(CCN2CCOCC2)C1c1cccs1 (centres undefined)	17.2%	
COc1cccc(CNCCc2c[nH]c3ccccc23)c1OCc1ccccc1F		0.282 µM (active)
Cc1nn(CC(=O)NCc2ccccc2)c(C)c1[N+](=O)[O-]	-17.4%	
CC(=O)N1CCC2(CC1)CN(c1ccncc1)C2	11.3%	
CCNc1ncc2nc(CCc3ccccc3)c(=O)n(C)c2n1		1.58 µM (active)
COc1ccccc1CNc1ncnc2ccc(-c3cccnc3)cc12		5.01 µM (active)
CCn1cc(C(=O)NCC(=O)OC)c2cc(OC)c(OC)cc2c1=O	0.174%	
O=C(OC1CCN(c2ncc(C(F)(F)F)cc2Cl)CC1)c1ccccc1	-21.2%	
COc1ccc(COC(=O)N/N=C2/C[C@@H](O)[C@@H](O)[C@@H]3[C@@H]4C(=O)N(C(C)(C)C)C(=O)[C@H]4CC[C@@H]23)cc1	12.5% [at 11.4 µM]	
CC1(C)C(=O)N(CCN2CCC(C(=O)c3ccc(F)cc3)CC2)c2ccccc21		1.26 µM (active)
CCOc1cc(/C=C2/NC(=O)N(CC(=O)Nc3cccc(C)c3)C2=O)ccc1OC	27.9%	
Cc1ccc(NS(=O)(=O)c2cc(C(=O)N3CCc4ccccc4C3)ccc2Cl)cc1	-24.1%	
Cn1c(-c2ccc(F)cc2)cnc1NCc1ccc(F)cc1		0.0355 µM (active)
FC(F)(F)c1cccc(N2CCN(CC3CC4C=CC3C4)CC2)c1 (centres undefined)		2.51 µM (active)
CN1CCN(c2cc(-c3ccc(N(C)C)cc3)ncn2)CC1	-3.44%	
COc1ccc2c(c1)CCC1C2CC[C@]2(C)[C@H](NCCCCCCN3C(=O)C=CC3=O)CC[C@@H]12 (some centres undefined)	1.35%	
CC(C)Cn1c(=O)n(C)c(=O)c2[nH]cnc21	-4.45%	
Nc1ccc(S(=O)(=O)NCc2nccs2)cc1	-11% [at 11.4 µM]	
CCC(=O)N1CCc2cc(S(=O)(=O)NC(C(=O)NCc3ccc(F)cc3)C(C)C)ccc21 (centres undefined)	0.907%	
Cc1ccc2nc(Nc3nc(-c4ccccc4)cc(=O)[nH]3)nc(C)c2c1	-24.8%	
c1nc(NCCN2CCOCC2)c2cc(-c3ccc4c(c3)OCO4)ccc2n1		7.94 µM (active)
O=C(Nc1cc(-c2nc3ccccc3s2)ccc1Cl)c1ccc2c(c1)OCO2	-26.9%	
CO[C@@H]1COC(=O)[C@@H](CCSC)NC(=O)C/C=C\[C@@H](C)COC(=O)CCC[C@H]1C	6.34% [at 11.4 µM]	
CCC(CC)C(=O)c1c[nH]c(C(=O)NCCCN2CCOCC2)c1	-6.79%	

SMILES	activity, negative = inhibition	AC50
CS(=O)(=O)Nc1cccc(-c2nc(Nc3ccccc3)c3ccccc3n2)c1		10 µM (active)
CCCNC(=O)N1CCC(C(=O)c2ccc(F)cc2)CC1	-24.1%	
CCOc1c2ccc(C(=O)NC3CCCc4ccccc43)cc2nn1C (centres undefined)		7.94 µM (active)
C[C@]1(C2CCCC2)Cc2cc(OCC(=O)O)c(Cl)c(Cl)c2C1=O	6.24%	
Cc1ccc(C(=O)NC(=S)Nc2cccc3nsnc23)cc1	28.9%	
CC1=C/C(=N/O)C([C@H]2C=C(C)CC(C)(C)[C@@H]2O)C(C)(C)C1 (some centres undefined)	-8.52% [at 11.4 µM]	
COc1cc(C2C(C#N)=C(N)OC3=C2C(=O)CCC3)cc(OC)c1OC(=O)N1CCOCC1 (centres undefined)	3.07%	
CCCc1nnc(NC(=O)CCC(=O)N2CCN(c3ccccn3)CC2)s1	-3.96%	
COCc1nc2c([nH]1)c(=O)n(C)c(=O)n2CC(C)C	5.94%	
O=c1c(-c2cc(F)cc(F)c2)nc2cnc(N3CCOCC3)nc2n1-c1ccccc1	0.324%	
Cc1ccc2c(c1)N[C@H](c1ccc(C(=O)O)cc1)c1cccn1-2	-2.93% [at 11.4 µM]	
NCCc1nc(-c2nc(C(=O)O)cs2)cs1	16.3% [at 11.4 µM]	
CC1(C)C2([N+](=O)[O-])CN3CC1([N+](=O)[O-])CN(C2)C31CCCC1	-6.83%	
Cn1c(=O)n(-c2cccc(Cl)c2)c(=O)c2c3c(sc21)COC(C)(C)C3	6.87%	
Cc1ccc(C)c(NC(=O)c2ncn[nH]2)c1	8.78%	
CCOC(=O)c1cc2sc(C)cc2n1CC(=O)N1CCN(C(=O)c2ccco2)CC1	-14.6%	
Cn1cc(-c2nc3cnc(N4CCOCC4)nc3n(CCC#N)c2=O)c2ccccc21	6.34%	
COC(=O)c1nn(-c2ccccc2)c(-c2ccccc2)c1C(=O)c1ccccc1	18.4%	
Cc1cc(-c2n[nH]c(=S)o2)c(C)n1-c1ccccc1	-6.27%	
Cn1nc(C(F)(F)F)c(/C=N/OC(=O)c2ccccc2Cl)c1SCc1ccc(Cl)cc1	-27.3%	
O=c1c(-c2cccc(F)c2)nc2cncnc2n1-c1ccccc1	-9.29%	
CCOc1cccc(OCCCNCCCOC)c1		11.2 µM (active)
COc1cccc2cc(C(=O)CC3(O)C(=O)N(Cc4ccccc4)c4ccccc43)c(=O)oc12 (centres undefined)		inactive
CC1(C)OC[C@@H]2O[C@H](n3cnc4c(N)nc(Cl)nc43)[C@@H](OS(C)(=O)=O)[C@@H]2O1	8.22% [at 11.4 µM]	
